Screening results (PubChem)
MEP2 TOR yeast: yeast TOR pathway MEP2-GFP modulation | S. cerevisiae MEP2-GFP strain, flow cytometry GFP, 3 h; 100% = DMSO control level | 330,000 compounds, 0.51% hits | GFP response vs DMSO, % at 10 µM | AID 2016;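 active means GFP response versus DMSO above a set limit, roughly screen mean plus 3 SD, cut at about 180% in these data; inconclusive means fewer than 70 cells counted for a yeast strain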;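 further: median GFP fluorescence of the barcode-gated MEP2-GFP cells per well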
LAP4-GFP MLPCN: modulators of TOR pathway LAP4-GFP in S. cerevisiae; S. cerevisiae LAP4-GFP multiplex, flow cytometry GFP, 3 h; median GFP as percent of DMSO wells; GFP response vs DMSO, % at 10 µM; 320,000 compounds, 0.34% hits; AID 2023;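 active means GFP response vs DMSO above a set limit, about the screen mean plus 3 SD, cut at about 150% in these data; inconclusive means under 70 cell events counted for the yeast strain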
AGP1 TOR yeast: alters AGP1-GFP fluorescence in TOR pathway yeast screen. S. cerevisiae AGP1-GFP multiplex flow cytometry, 3 h; GFP as percent of DMSO wells. GFP response vs DMSO, % at 10 µM. 320,000 compounds, 0.02% hits. AID 2066;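 active means GFP response relative to DMSO above a set limit, near screen average plus 3 SD, cut at about 150% in these data; inconclusive means fewer than 70 cells counted for the yeast strain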;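 further: median GFP channel fluorescence of the gated AGP1 strain per well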
RPL19A TOR yeast: alters RPL19A-GFP fluorescence in TOR pathway yeast screen | percent response vs DMSO, % at 10 µM | S. cerevisiae RPL19A-GFP strain, flow cytometry, 3 h; stronger effect = lower value | 330,000 compounds, 0.3% hits;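 active means percent response vs DMSO below 50%; inconclusive means fewer than 70 events counted for the yeast strain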;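 further: median channel GFP fluorescence of the barcoded RPL19A-GFP strain; ratio of sample median GFP to plate DMSO average so 100% = DMSO; lower means less RPL19A-GFP as with rapamycin TOR inhibition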
CIT2-GFP yeast: modulators of TOR pathway CIT2-GFP in S. cerevisiae; AID 2029; S. cerevisiae CIT2-GFP strain, flow cytometry, 3 h; 100 means same as DMSO wells; 320,000 compounds, 0.065% hits; GFP response vs DMSO, % at 10 µM;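 active means GFP response relative to DMSO above a set limit, near the screen mean plus 3 SD, cut at about 150% in these data; inconclusive means Fewer than 70 cells measured for a yeast strain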;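 further: ratio of well median GFP fluorescence to mean of DMSO wells on the plate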
Pemphigus Ab inh: blocks pemphigus antibody binding to human desmoglein-3 | AID 588358 | 310,000 compounds, 0.48% hits | P32926 | DSG3-coupled beads, scFv-anti-DSG3-GFP binding, flow cytometry; stronger effect = lower value | binding (percent of control), % at 10 µM;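 active means binding more than 3 SD below its plate's average and above zero; inconclusive means below that plate limit but binding exactly zero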
Target sequence (P32926 whole entry, looked up): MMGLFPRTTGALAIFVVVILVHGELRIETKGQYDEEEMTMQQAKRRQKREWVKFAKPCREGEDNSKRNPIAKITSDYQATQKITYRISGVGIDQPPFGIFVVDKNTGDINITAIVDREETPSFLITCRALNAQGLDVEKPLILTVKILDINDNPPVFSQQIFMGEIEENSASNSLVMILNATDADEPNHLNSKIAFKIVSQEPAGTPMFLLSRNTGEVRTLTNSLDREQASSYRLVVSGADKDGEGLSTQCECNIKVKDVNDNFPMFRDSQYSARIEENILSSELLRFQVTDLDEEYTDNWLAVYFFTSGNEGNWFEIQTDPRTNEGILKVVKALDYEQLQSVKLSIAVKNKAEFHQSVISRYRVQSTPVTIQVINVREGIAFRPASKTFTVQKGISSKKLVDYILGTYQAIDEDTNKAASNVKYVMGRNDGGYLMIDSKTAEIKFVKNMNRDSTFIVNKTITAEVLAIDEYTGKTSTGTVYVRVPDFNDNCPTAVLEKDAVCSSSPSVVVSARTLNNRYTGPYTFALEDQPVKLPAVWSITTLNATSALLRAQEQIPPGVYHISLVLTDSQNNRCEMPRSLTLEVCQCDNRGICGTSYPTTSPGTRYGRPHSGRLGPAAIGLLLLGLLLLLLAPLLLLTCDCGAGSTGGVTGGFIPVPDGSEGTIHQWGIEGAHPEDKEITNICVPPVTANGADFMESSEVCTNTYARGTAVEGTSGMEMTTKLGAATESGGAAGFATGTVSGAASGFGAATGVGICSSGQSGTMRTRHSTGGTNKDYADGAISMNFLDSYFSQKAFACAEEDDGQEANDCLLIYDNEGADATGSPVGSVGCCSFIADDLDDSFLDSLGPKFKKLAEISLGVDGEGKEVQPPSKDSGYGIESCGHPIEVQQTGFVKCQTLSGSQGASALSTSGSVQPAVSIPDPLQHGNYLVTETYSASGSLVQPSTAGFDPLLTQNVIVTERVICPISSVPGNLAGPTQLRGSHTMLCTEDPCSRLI
* marks the source's active call; other numbers are inactive results; ? = inconclusive; nt = no result shown; [ ] = dose if it differs, or a comment. In the library only some 1.2% were active in any assay of this set; here they are far more common.

SMILES | MEP2 TOR yeast | LAP4-GFP MLPCN | AGP1 TOR yeast | RPL19A TOR yeast | CIT2-GFP yeast | Pemphigus Ab inh
CN1C2=CC=CC=CC2=[N+](C)C12C=CC(=[N+]([O-])[O-])C=C2[N+](=O)[O-] (configuration not stated) | 90 | 94 | 95 | 94 | 96 | 76*
O=C(COc1cccc(Br)c1)Nc1ccc(N2CCOCC2)cc1N1CCOCC1 | 100 | 101 | 100 | 98 | 99 | nt
CCn1ncc(/C=N\NC(=O)c2ccc3c(c2)c(C)c(C)n3Cc2ccccc2)c1C | ? | ? | ? | ? | ? | 105
Cc1cccn2c(=O)nc(SCC(=O)NCCc3ccccc3)nc12 | 108 | 100 | 114 | 107 | 109 | 98
CC(C)(C)N(Cc1ccccc1)C(=O)COC(=O)c1ccccc1SCC(=O)N1CCCC1 | 100 | 100 | 105 | 101 | 101 | 107
N#Cc1ccc2sn(-c3ccccc3)c(=O)c2c1 | nt | nt | nt | nt | nt | 41*
COc1cc(/C=N/NC(=O)c2ccc(CN(C)S(=O)(=O)c3ccc(C)cc3)cc2)ccc1O | 107 | 81 | 94 | 101 | 102 | 104
CCCCOc1cccc(/C=C(\C#N)C(=O)NC2CC2)c1 | 100 | 175* | 83 | 98 | 120 | nt
Cc1ccc(N2C(=O)c3cccc4c([N+](=O)[O-])ccc(c34)C2=O)c2cccnc12 | 104 | 116 | 89 | 100 | 92 | 99
Cn1c2ccccc2c2cnn(CC(=O)N3CCCCC3)c(=O)c21 | 101 | 95 | 106 | 103 | 85 | 100
CC(C)n1c(O)c(N=Nc2ccc(Cl)c(C(=O)O)c2)c2ccccc21 | 102 | 118 | 96 | 95 | 78 | 89
CCOC(=O)C(=O)c1cn(C2OCC(OC(C)=O)C(OC(C)=O)C2OC(C)=O)c2ccccc12 (configuration not stated) | 174 | 92 | 20 | 43*[may fluoresce violet] | ? | 91
COc1ccccc1CNC(=O)C(C)c1ccc([N+](=O)[O-])cc1 (configuration not stated) | 100 | 94 | 99 | 102 | 99 | 105
CN(CC(=O)Nc1ccccc1Cl)C(=O)COC(=O)/C=C/c1cccc(C(F)(F)F)c1 | 109 | 107 | 112 | 102 | 112 | 110
CC1(C)Cc2cccc(OCC(=O)Nc3ccccc3N3CCOCC3)c2O1 | ? | 103 | ? | 16*[may fluoresce violet] | ? | 99
O=C(CCC(=O)N/N=C/c1cc(Cl)cc(Cl)c1O)NCc1ccccc1 | 364*[may fluoresce violet] | 100 | 22 | 75 | ? | 106
O=C(CN1C(=O)/C(=C/c2ccco2)SC1=S)NC1CCS(=O)(=O)C1 (configuration not stated) | 111 | 97 | 99 | 98 | 105 | -6.6*
CCN(CC)C(=S)SCC(=O)c1ccccc1 | 95 | 111 | 97 | 100 | nt | nt
NNc1nc2c(-c3ccc(Cl)cc3)nnn2c2ccccc12 | 116 | 120 | 17 | 72 | 63 | 68*
CCc1ccc2nc(NC(=O)Cn3cnc4ccccc4c3=O)sc2c1 | 99 | 108 | 101 | 97 | 94 | 98
C/C(=N\NC(=O)C1CC1)c1ccc2c(c1)OCCO2 | 107 | 98 | 104 | 112 | 93 | 98
CN1CCN(c2nc(-c3ccc(Cl)cc3)cc(=O)[nH]2)CC1 | 100 | 98 | 104 | 101 | 100 | 98
N#Cc1c(NC(=O)/C=C/C(=O)O)sc2c1CCN(Cc1ccccc1)C2 | 367*[may fluoresce violet] | 72 | ? | 23*[may fluoresce violet] | ? | 113
COc1ccc(N2CCN(C(=O)NCc3ccc(OC)c(Cl)c3)CC2)cc1 | 105 | 104 | 117 | 103 | 117 | 44*
COC(=O)c1ccc(C(=O)OC)c(NC(=O)COC(=O)c2ccccc2OC)c1 | 96 | 98 | 102 | 104 | 107 | -8.0*
SMILES | MEP2 TOR yeast | LAP4-GFP MLPCN | AGP1 TOR yeast | RPL19A TOR yeast | CIT2-GFP yeast | Pemphigus Ab inh
COc1ccc(/C=C2\C(=O)ON=C2c2ccccc2)cc1OC | 112 | 100 | 104 | 105 | 105 | 98
COc1cccc(C(=O)NC23CC4CC(CC(C4)C2)C3)c1 | 105 | 86 | 94 | 104 | 99 | 97
C[C@@H]1CN([C@H](C)CO)C(=O)CCCn2nncc2CO[C@H]1CN(C)Cc1ccc(O)cc1 | nt | nt | nt | nt | nt | 31*
O=C(CN1C(=O)c2ccccc2S1(=O)=O)NCc1ccco1 | 97 | 93 | 97 | 93 | 96 | 98
CCOc1ccc(OCCC(=O)NNC(=O)c2cc(OC)c(OC)c(OC)c2)cc1 | 93 | 99 | 101 | 95 | 97 | 98
O=[N+]([O-])c1cc([N+](=O)[O-])c2cccnc2c1Oc1ccccc1O | 89 | 150 | 94 | 87 | 87 | 114
N#Cc1c(N)n(-c2cccc(C(=O)O)c2)c2nc3ccccc3nc12 | 198*[may fluoresce violet] | 83 | 19 | 61 | ? | 92
O=C(NCc1ccccc1Cl)C1CCN(S(=O)(=O)c2cccs2)CC1 | 205*[may fluoresce violet] | 56 | ? | 42*[may fluoresce violet] | ? | 103
Cc1ccc(OCCNC(=O)CNC(=O)c2ccccc2Cl)cc1 | 100 | 104 | 105 | 98 | 98 | 103
CC(C)n1c(SCC(=O)N2CCCCC2)nc2c1c(=O)n(C)c(=O)n2C | 305*[may fluoresce violet] | 87 | 21 | 54 | ? | 127
COc1ccc(/C=N/NC(=O)Cn2cnc3ccccc3c2=O)cc1 | 245*[may fluoresce violet] | 79 | 22 | 49*[may fluoresce violet] | ? | 121
CC1(C)NC(=O)N(CC(=O)OCc2cc(=O)n3cc(Br)ccc3n2)C1=O | 109 | 109 | 104 | 100 | 104 | 103
CC(CCc1ccc(O)cc1)NCc1ccc(Br)cc1 (configuration not stated) | 152 | 78 | 21 | 92 | ? | 118
c1ccc(OCCSc2nc3ccccc3[nH]2)cc1 | 182*[may fluoresce violet] | 103 | nt | 44*[may fluoresce violet] | ? | 68
Cc1c(CC(=O)N[C@@H](C)C(=O)O)c(=O)oc2cc3oc4c(c3cc12)CCCC4 | 109 | 101 | 103 | 96 | 98 | 96
Cc1ccc(/C=C/C(=O)N2CC(C)CC(C)C2)o1 (configuration not stated) | 275* | 127 | 32 | nt | 112 | 101
CS(=O)(=O)c1ccc2nc(NC(=O)c3ccccc3)sc2c1 | 101 | 92 | 99 | 95 | 94 | 104
CCCCNCC1C(Oc2ccc(Cl)cc2)C(=O)N1c1ccccc1C (configuration not stated) | 101 | 98 | 98 | 103 | 96 | 110
Cc1cccc(N2CCN(C(=O)COc3ccc4ccc(=O)oc4c3)CC2)c1C | 123 | 84 | 14 | 42*[may fluoresce violet] | ? | 108
CCC(CC)c1nnc(NC(=O)c2cccc(S(=O)(=O)N3CCOCC3)c2)s1 | 103 | 98 | 96 | 98 | 102 | 93
C=C(C)C(=O)Nc1cccc(C2=NOC3(C2)C[C@@H](C(N)=O)N(C(=O)c2ccc(OC)cc2)C3)c1 (some centres not stated) | 95 | 100 | 86 | 99 | 96 | 69*
